# Reference: PubChem BioAssay (NCI)
# About 79,000 compounds went through this panel and 15% of them were active in at least one assay; those are over-represented in the sample as a whole. Active and inactive are the calls of the source. Rule as the data show it: active = growth inhibition above about 70%; inactive = the rest.
# Test: NCI Yeast Anticancer Drug Screen. Data for the rad50EPP+ strain (AID 151);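 also: 0% = growth of vehicle-treated control cultures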
# Conditions: S. cerevisiae rad50 mutant strain, stronger effect = higher value
# Description: Growth inhibition of yeast strains with defined genetic alterations is measured as a screen for potential anti-cancer activity. Selected strains with alterations in DNA damage repair or cell cycle control were exposed to compounds and growth inhibition was measured relative to vehicle treated controls. The strain used in this assay is rad50EPP+
SMILES,growth inhibition (at 1.2 µM),growth inhibition (at 3.7 µM),growth inhibition (at 11.0 µM),growth inhibition (at 33.0 µM),growth inhibition (at 100.0 µM)
NCCOc1ccc(/C(=C(/Cl)c2ccccc2)c2ccccc2)cc1,0% (inactive),9% (inactive),15% (inactive),97% (active),96% (active)
COc1cccc(C(NC2=NCCC=N2)c2cc3c(cc2O)OCO3)c1O (stereo not given),-9% (inactive),-9% (inactive),-4% (inactive),6% (inactive),9% (inactive)
O=C(Nc1cccs1)c1ccccc1,-1% (inactive),7% (inactive),10% (inactive),18% (inactive),38% (inactive)
CCC(OC(C)=O)C1CC(C(C)C)CCC1C (stereo not given),0% (inactive),0% (inactive),15% (inactive),46% (inactive),96% (active)
CCOC(=O)C(Cc1c2ccccc2cc2ccccc12)(NC(C)=O)C(=O)OCC,0% (inactive),0% (inactive),6% (inactive),12% (inactive),10% (inactive)
O=C(Oc1ccc([N+](=O)[O-])cc1)c1ccc([N+](=O)[O-])cc1,5% (inactive),2% (inactive),-3% (inactive),9% (inactive),11% (inactive)
CN1C(=O)C(CC(=O)O)NC1=S (stereo not given),-1% (inactive),-3% (inactive),-2% (inactive),-10% (inactive),-5% (inactive)
CCCCCCCCSC1=C(Cl)C(=O)C(OC)=C(OC)C1=O,-29% (inactive),-44% (inactive),-1% (inactive),18% (inactive),73% (active)
